In PubChem BioAssay (NCI) one finds growth data, which are given here for 39 compounds.

SMILES strings stand for the structures. This is part of a sample that, as a whole, favours compounds with a hit. Of some 83,000 tested, about 20% had one in any assay.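 Compound tested at a single concentration for 48 hours in 96-well plates; a percent growth value below 10 was scored as active.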 Activity calls are given as the source filed them.

The subject of one assay is NCI/ADR-RES ovarian. The assay can be described thus: NCI-60 one-dose screen, 48 h (100 = growth as untreated, 0 = no growth, -100 = all killed). The settings on record: 10 µM unless noted.
Regarding `O=c1oc2ccccc2cc1-c1csc(N=Nc2c(O)[nH]c3ccc(Cl)cc23)n1`, the growth was 105% (inactive). For `COc1cc2nc(SCc3cc(OC)c(OC)c(OC)c3)n(-c3ccccc3OC)c(=O)c2cc1OC`, the growth is 62.9% (inactive). Take `COc1ccc(-c2nc3sccn3c2/C=C/C(=O)c2cc(OC)c(OC)c(OC)c2)cc1OC`: the growth is -9.5% (active). For the compound `COC(=O)c1c2c(c(C)[n+]([O-])c1C)C(=O)C=C(NCc1ccc(F)c(Cl)c1)C2=O`, the growth was -18.6% (active).

On to `Cc1nc2cc(Nc3nc(Nc4ccc(F)cc4)nc(N4CCCC4)n3)ccc2n1Cc1ccccc1`, for which the growth is -28% (active).

Regarding `COc1cc2oc(-c3ccc(O)cc3)cc(=O)c2c(O)c1I`, the growth was 98% (inactive). For the compound `COC(=O)c1c2c(c(C)[n+]([O-])c1C)C(=O)C=C(NCc1ccc(Cl)cc1)C2=O`, the growth is -15.1% (active). With `Cc1nc2cc(Nc3nc(Nc4ccc(F)cc4)nc(N4CCN(C)CC4)n3)ccc2n1Cc1ccccc1`, the growth was 43.1% (inactive).

Consider `COc1ccc(OC)c2ncccc12`, for which the growth is 100% (inactive). For `COc1ccc(S(=O)(=O)ON=C2C=C(C)C(=O)C(C)=C2)cc1`, the growth was 98.5% (inactive).

For `Oc1cccc(Nc2nc(-c3ccccn3)cs2)c1`, the growth is 94.6% (inactive).

Take `O=C1c2c(c3c4cc(Br)ccc4[nH]c3c3ccc4ccccc4c23)C(=O)N1O`: the growth was 98.1% (inactive). As to `COC(=O)c1c2c(c(C)[n+]([O-])c1C)C(=O)C=C(NCc1cccc(Cl)c1)C2=O`, the growth is -12.7% (active). For `COc1ccc(-c2nc(Nc3ccc(F)cc3)nc(Nc3ccc4c(c3)nc(C)n4Cc3ccccc3)n2)cc1`, the growth was 26.6% (inactive). Turning to `O=C(N/N=C(\CS(=O)(=O)c1ccccc1)c1cc2ccccc2oc1=O)c1ccccc1`, the growth is 107% (inactive). On to `COc1ccc(C(=O)C2=CC(=O)C(=O)C2)cc1OC`, for which the growth is 99.5% (inactive).

Regarding `Cc1ccc(S(=O)(=O)N2C/C(=C\c3cc(F)cc(F)c3)C(=O)/C(=C/c3cc(F)cc(F)c3)C2)cc1`, the growth was 7.23% (active). On the same count and under the same terms, the figure for `Nc1nc(N)c(N=Nc2c(Br)cc(S(N)(=O)=O)cc2Br)c(N)n1` is 107% (inactive).

For `Cc1ccc(-c2c3c(N)c4c(nc3nc3c2c(C)nn3-c2ccccc2)CCCC4)cc1`, the growth is 106% (inactive). Consider `COc1cc(-c2nc3ccccc3o2)cc(CN2CCN(c3ccccc3)CC2)c1O`, for which the growth was 69.4% (inactive). `Cc1cccc2c(=O)c3c(sc12)c(NCCNCCO)nc1ccccc13`: the growth is 45.1% (inactive).

Take `Nc1nc2c(s1)CCc1c-2c(Br)n(Cc2ccccc2)c1Br`: the growth is 89.7% (inactive). `COC(=O)c1c2c(c(C)[n+]([O-])c1C)C(=O)C=C(NCc1cccc(OC)c1)C2=O`: the growth was -25.6% (active).

Turning to `COc1ccc(-c2csc3c2-n2cccc2C3=O)cc1O`, the growth is -25.4% (active).

As to `O=C(N/N=C(\CS(=O)(=O)c1ccccc1)c1cc2cc(Br)ccc2oc1=O)c1ccccc1`, the growth was 105% (inactive). Consider `Cn1c(=O)c2c(-c3ccccc3F)n(-c3ccc4c(c3)OCO4)cc2n(C)c1=O`, for which the growth was 95.8% (inactive). As to `CN(C)C(=S)SCN1C(=O)c2ccc([N+](=O)[O-])cc2S1(=O)=O`, the growth was 96.4% (inactive). With `Cc1nn(-c2ccccc2)c2nc3nc4c(c(N)c3c(-c3ccc(Cl)cc3)c12)CCCC4`, the growth is 106% (inactive). For `COc1cc(CNCCN2C(=O)c3ccc4c5c(ccc(c35)C2=O)C(=O)N(CCNCc2cc(OC)c(OC)c(OC)c2)C4=O)cc(OC)c1OC`, the growth was -20.2% (active). As for `COc1cc(-c2ccc3cc(OC)c(OC)c(OC)c3c2)cc(OC)c1OC`, the growth was 36.6% (inactive). With `COc1cccc(-c2ccc3c(c2)C2CCN(Cc4ccccc4)C3C2)c1` (configuration not stated), the growth was 68.8% (inactive). On the same count and under the same terms, the figure for `COc1ccc(OC2=CC(=O)c3ccc(C)nc3C2=O)cc1` is 87.5% (inactive); for `CC(=O)OC[C@]1(C)C=C2C(=O)[C@](C)(O)C3(CC3)C(C)=C2[C@H]1OC(C)=O` it is 75% (inactive).

The test system of another assay is T-47D breast. The assay is described as above. The settings on record: 10 µM.
Take `O=c1oc2ccccc2cc1-c1csc(N=Nc2c(O)[nH]c3ccc(Cl)cc23)n1`: the growth was 98.8% (inactive). As for `COc1cc2nc(SCc3cc(OC)c(OC)c(OC)c3)n(-c3ccccc3OC)c(=O)c2cc1OC`, the growth was 88.6% (inactive). Same read-out and setting: with `COc1ccc(-c2nc3sccn3c2/C=C/C(=O)c2cc(OC)c(OC)c(OC)c2)cc1OC` the figure was 4.81% (active).

As to `O=C(N/N=C/c1ccc(F)cc1)c1[nH]c2ccc(I)cc2c1-c1ccccc1`, the growth is 48.4% (inactive). For the compound `Cc1nc2cc(Nc3nc(Nc4ccc(F)cc4)nc(N4CCCC4)n3)ccc2n1Cc1ccccc1`, the growth is -31.3% (active).

Consider `COc1cc2oc(-c3ccc(O)cc3)cc(=O)c2c(O)c1I`, for which the growth is 93.1% (inactive).

For `COC(=O)c1c2c(c(C)[n+]([O-])c1C)C(=O)C=C(NCc1ccc(Cl)cc1)C2=O`, the growth is -33.8% (active). On the same count and under the same terms, the figure for `Cc1nc2cc(Nc3nc(Nc4ccc(F)cc4)nc(N4CCN(C)CC4)n3)ccc2n1Cc1ccccc1` is -10.7% (active). Regarding `COc1ccc(OC)c2ncccc12`, the growth is 100% (inactive).

Consider `COc1ccc(S(=O)(=O)ON=C2C=C(C)C(=O)C(C)=C2)cc1`, for which the growth was 40.3% (inactive). With `O=C(COc1cccc(/C=C2\COc3ccccc3C2=O)c1)c1ccccc1`, the growth was 75.3% (inactive). For `O=C1c2c(c3c4cc(Br)ccc4[nH]c3c3ccc4ccccc4c23)C(=O)N1O`, the growth is 69.3% (inactive). As for `C=CC[P+](c1ccccc1)(c1ccccc1)c1ccccc1`, the growth is 16.5% (inactive). Take `COC(=O)c1c2c(c(C)[n+]([O-])c1C)C(=O)C=C(NCc1cccc(Cl)c1)C2=O`: the growth is -37.6% (active). On the same count and under the same terms, the figure for `O=C(N/N=C(\CS(=O)(=O)c1ccccc1)c1cc2ccccc2oc1=O)c1ccccc1` is 101% (inactive); for `COc1ccc(C(=O)C2=CC(=O)C(=O)C2)cc1OC` it is 99.7% (inactive); for `COc1ccc(C(=O)COc2cccc(/C=C3\CSc4ccc(C)cc4C3=O)c2)cc1` it is 79.7% (inactive). For `Cc1ccc(S(=O)(=O)N2C/C(=C\c3cc(F)cc(F)c3)C(=O)/C(=C/c3cc(F)cc(F)c3)C2)cc1`, the growth is -0.238% (active).

As to `Nc1nc(N)c(N=Nc2c(Br)cc(S(N)(=O)=O)cc2Br)c(N)n1`, the growth is 88.6% (inactive).

In the case of `Cc1ccc(-c2c3c(N)c4c(nc3nc3c2c(C)nn3-c2ccccc2)CCCC4)cc1`, the growth is 92.6% (inactive).

Turning to `COc1cc(-c2nc3ccccc3o2)cc(CN2CCN(c3ccccc3)CC2)c1O`, the growth is 91.5% (inactive).

Turning to `Cc1cccc2c(=O)c3c(sc12)c(NCCNCCO)nc1ccccc13`, the growth was 44.8% (inactive). For the compound `Nc1nc2c(s1)CCc1c-2c(Br)n(Cc2ccccc2)c1Br`, the growth is 34.3% (inactive).

For `COC(=O)c1c2c(c(C)[n+]([O-])c1C)C(=O)C=C(NCc1cccc(OC)c1)C2=O`, the growth is -43.9% (active). Consider `COc1ccc(-c2csc3c2-n2cccc2C3=O)cc1O`, for which the growth was 79.6% (inactive). Take `COc1ccc(-c2c(-c3cc4c(c(OC)c3OC)OCO4)noc2N)cc1`: the growth is 47.5% (inactive). Still for that read-out and setting: with `CN(C)C(=S)SCN1C(=O)c2ccc([N+](=O)[O-])cc2S1(=O)=O` the figure was 102% (inactive); with `Cc1nn(-c2ccccc2)c2nc3nc4c(c(N)c3c(-c3ccc(Cl)cc3)c12)CCCC4`, 108% (inactive). Regarding `COc1cc(CNCCN2C(=O)c3ccc4c5c(ccc(c35)C2=O)C(=O)N(CCNCc2cc(OC)c(OC)c(OC)c2)C4=O)cc(OC)c1OC`, the growth was -56.2% (active). For the compound `O=C(O)c1ccccc1Oc1cc(-c2ccco2)nc(OCCBr)n1`, the growth is 101% (inactive). In the case of `COc1cc(-c2ccc3cc(OC)c(OC)c(OC)c3c2)cc(OC)c1OC`, the growth is 50.7% (inactive). As to `COc1cccc(-c2ccc3c(c2)C2CCN(Cc4ccccc4)C3C2)c1` (configuration not stated), the growth was 76.3% (inactive). The same measure, in the same setting: the figure for `COc1ccc(OC2=CC(=O)c3ccc(C)nc3C2=O)cc1` is 79.9% (inactive); for `CC(=O)OC[C@]1(C)C=C2C(=O)[C@](C)(O)C3(CC3)C(C)=C2[C@H]1OC(C)=O` it is 73.6% (inactive).
